{"source": "the supplement of paper PMC11417369", "note": "± gives the standard deviation of the averaged measurements. Whole data set: some 25,000 sequences, median “ln(normalized median fluorescence intensity)” near 8.6, cut for the highest 2% near 10. The sample holds the highest values, similar sequences and a random draw of the others, so the mix is not that of the screen."}
{"tested_on": "PfAP2-EXP AP2 domain (GST-tagged)", "test": "gcPBM binding intensity (ln(normalized median fluorescence intensity)); higher = stronger DNA binding", "method_in_brief": "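Binding intensity is defined as the maximum Masliner-normalised natural-log median intensity across replicate spots for either probe orientation. It was measured on an Agilent 4 × 180k array of primer-extended double-stranded 36-bp intergenic genomic probes and negative controls, to which GST-tagged P. falciparum DNA-binding domains made in E. coli were applied for 1 h in 1× PBS with 1% milk, 0.2 mg/ml BSA, 0.5% salmon testes DNA and 0.03% Triton X-100. Detection was by Alexa488 anti-GST antibody and scanning at 488 nm.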"}
{"sequence": "TAATCATAAAAAAATACACACATATATAATATATAT [CACACA_site1983]", "gcPBM binding intensity (ln)": "8.51 ± 0.3"}
{"sequence": "TAATTTAAAATATATAGTACACACGTGAACACAAAT [XGTACX_site792]", "gcPBM binding intensity (ln)": "8.89 ± 0.45"}
{"sequence": "TATAAAATTTAAATTATACACACTTAAGTAACATCA [CACACA_site531]", "gcPBM binding intensity (ln)": "8.74 ± 0.35"}
{"sequence": "TATATACATTTTTATGTGCACATTTTATTTTTAAAT", "gcPBM binding intensity (ln)": "9.15 ± 0.31"}
{"sequence": "AAAAAAATATATATTACACACATATATACCTATATA [CACACA_site5688]", "gcPBM binding intensity (ln)": "8.18 ± 0.47"}
{"sequence": "AATATATAAATATTGTGTACTTATTTTTTTATATGT [XGTACX_site4377]", "gcPBM binding intensity (ln)": "8.49 ± 0.18"}
{"sequence": "ATATATTATATAATATGTACATAATAAAATTTAAAT [XGTACX_site1900]", "gcPBM binding intensity (ln)": "8.72 ± 0.27"}
{"sequence": "TATTTATATTTATACACACACACAAAAAAAAAAAAA [CACACA_site6817]", "gcPBM binding intensity (ln)": "8.36 ± 0.57"}
{"sequence": "TTTTTTTTATTTTGTTGTACGCTTATTTGTATATAT [XGTACX_site7325]", "gcPBM binding intensity (ln)": "8.95 ± 0.45"}
{"sequence": "GTATATATGTATATATGTACATATATATAATATATT [XGTACX_site56]", "gcPBM binding intensity (ln)": "8.5 ± 0.16"}
{"sequence": "CATATTATTATTTTGGTGCATACTTATATATATTTT", "gcPBM binding intensity (ln)": "8.75 ± 0.31"}
{"sequence": "ACATATTAATTATTATGACATACATATCAGTTATTA [TGCATGCA_negctrl_site126]", "gcPBM binding intensity (ln)": "8.38 ± 0.27"}
{"sequence": "TATTTTTTCTTAAACACACACATATATATATATAAT [CACACA_site5567]", "gcPBM binding intensity (ln)": "8.56 ± 0.39"}
{"sequence": "GGTATACACAAGTATACACACATATATATATATATA [CACACA_site9063]", "gcPBM binding intensity (ln)": "10.2 ± 0.22"}
{"sequence": "TATTTTACTTTAAAAATGGAAAAAAAAAAGAATATT [CACACA_negctrl_site1360]", "gcPBM binding intensity (ln)": "8.38 ± 0.47"}
{"sequence": "TGCATACTTTTGTAAGTGCATAAAATCGTACCATGC", "gcPBM binding intensity (ln)": "8.71 ± 0.11"}
{"sequence": "TGAAATGATATATAAACACACATATATATATATATA [CACACA_site3511]", "gcPBM binding intensity (ln)": "10 ± 0.36"}
{"sequence": "TGTATTATATATGTGTGTACATATTTTTTTTTTTTT [XGTACX_site3351]", "gcPBM binding intensity (ln)": "8.47 ± 0.34"}
{"sequence": "ATTTTTTTTTTTAATACACACAATTTTGATGAAGCA [CACACA_site3157]", "gcPBM binding intensity (ln)": "8.26 ± 0.41"}
{"sequence": "TATAAATTTAAAATGACACACACTAAAATTATTTAA [CACACA_site1239]", "gcPBM binding intensity (ln)": "8.36 ± 0.42"}
{"sequence": "GTTGTAAAAAGAAAATGTACGTAATAAATATATATA [XGTACX_site3081]", "gcPBM binding intensity (ln)": "8.93 ± 0.38"}
{"sequence": "GTGAGTGAAATATGCAAACACACACCCGAAAAATGT [CACACA_site3197]", "gcPBM binding intensity (ln)": "8.7 ± 0.57"}
{"sequence": "ATAAAAAAAAAAAAAAAATATATATATATATATATA [XGTACX_negctrl_site424]", "gcPBM binding intensity (ln)": "10.2 ± 0.32"}
{"sequence": "CGTATGTGCGGACATGCATGCAATATACAAGAAAAA [TGCATGCA_site145]", "gcPBM binding intensity (ln)": "10.2 ± 0.28"}
{"sequence": "AATAAATATAAATACACACCCATATATATATATATA [CACACA_site5436]", "gcPBM binding intensity (ln)": "10.2 ± 0.35"}
{"sequence": "AATAACCACCAACACACACACATATATATATATATA [CACACA_site3540]", "gcPBM binding intensity (ln)": "10.2 ± 0.45"}
{"sequence": "TATTTGTTGTGAGTCACACATATATATATATATATA [CACACA_site4240]", "gcPBM binding intensity (ln)": "10.3 ± 0.42"}
{"sequence": "TACAGACATACATACACACATACATATATATATATA [CACACA_site1940]", "gcPBM binding intensity (ln)": "10.1 ± 0.11"}
{"sequence": "TATGTATATTTTTTTGTGCACATATATATATATATA", "gcPBM binding intensity (ln)": "10.2 ± 0.26"}
{"sequence": "TATATTTCAGGGGGGAGTACAAATTTTTTTATATAA [XGTACX_site1600]", "gcPBM binding intensity (ln)": "10.9 ± 0.38"}
{"sequence": "TTATATAACACGGGGAGGACACAAGAAATAAAGAGC [XGTACX_site2148]", "gcPBM binding intensity (ln)": "9.13 ± 0.29"}
{"sequence": "TAAAGTGTAAAATTCACACACATATATATATATATA [CACACA_site4883]", "gcPBM binding intensity (ln)": "10.1 ± 0.36"}
{"sequence": "AAAATATAATATAATGCACACATAAAAAAAAAAAAA [CACACA_site7989]", "gcPBM binding intensity (ln)": "8.52 ± 0.49"}
{"sequence": "TATACACATATTTTTACACACATATTTTTTCATATA [CACACA_site7244]", "gcPBM binding intensity (ln)": "8.7 ± 0.38"}
{"sequence": "TTTGAATAAAAACAAAAAATTAAATTAAATTAAATA [CACACA_negctrl_site312]", "gcPBM binding intensity (ln)": "8.15 ± 0.5"}
{"sequence": "TAGAAATAAGAAAAATGTACATATAATATTGAAAGT [XGTACX_site3043]", "gcPBM binding intensity (ln)": "9.17 ± 0.35"}
{"sequence": "ATAATTAATGATGTATGTACGGAATTTATATATTTG [XGTACX_site5685]", "gcPBM binding intensity (ln)": "8.4 ± 0.33"}
{"sequence": "TAAAAAATAAGATATACACACATATATATATATATA [CACACA_site2324]", "gcPBM binding intensity (ln)": "10.2 ± 0.42"}
{"sequence": "AACAAGAAAAAAAAAAAAAAAAAAAAAAAATATTTT [XGTACX_negctrl_site428]", "gcPBM binding intensity (ln)": "8.13 ± 0.3"}
{"sequence": "ATTTTTTTTGTAAAAGTGCATATATATATATATATA", "gcPBM binding intensity (ln)": "10.4 ± 0.35"}
{"sequence": "GCAAATATGTTGATATGTACATATATATATATATAT [XGTACX_site445]", "gcPBM binding intensity (ln)": "10.2 ± 0.45"}
{"sequence": "TTTTTTTTTTTTTTTGCACACAGGGTGTAGGACAAG [CACACA_site2842]", "gcPBM binding intensity (ln)": 8.6}
{"sequence": "ATATATATATATATATGTACATATTTTTGTTTGATG [XGTACX_site51]", "gcPBM binding intensity (ln)": "10.2 ± 0.81"}
{"sequence": "AAAAAAAAAAAAAACACACACATATATATATATATA [CACACA_site1891]", "gcPBM binding intensity (ln)": "10.2 ± 0.3"}
{"sequence": "TATATAAAAATCAATTGTACTTTTTTTTTTTTTTTT [XGTACX_site7327]", "gcPBM binding intensity (ln)": "8.52 ± 0.16"}
{"sequence": "ACAATTGAAGAAATACGTACATAAAGAAAAACTAGT [XGTACX_site820]", "gcPBM binding intensity (ln)": "9.16 ± 0.51"}
{"sequence": "TAAACAGACATATAAACACACATATAAACAGACATA [CACACA_site7214]", "gcPBM binding intensity (ln)": "8.69 ± 0.56"}
